For 33 molecules, binding signal results are on record in article PMC9911399, “Two distinct binding modes provide the RNA-binding protein RbFox with extraordinary sequence specificity”.

To fix the notation:
T1: RBFOX1 RRM (Homo sapiens, UniProt Q9NWB1 109-208)
T1 sequence: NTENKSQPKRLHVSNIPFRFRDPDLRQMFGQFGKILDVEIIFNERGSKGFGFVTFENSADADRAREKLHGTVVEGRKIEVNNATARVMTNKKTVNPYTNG

B1: GACUUAC (DNA:RNA)
RNA: GGGAGACCGGAAUUCAGAUUGUCCGACUUACUUAAAUCCCGUCGUAGCCACCA
DNA 1: CAATCTGAATTCCGGTCTCCC
DNA 2: TGGTGGCTACGACGGGATT
B2: AGCGCCC (DNA:RNA)
RNA: B1 RNA with G25A, A26G, U28G, U29C, A30C
DNA 1: CAATCTGAATTCCGGTCTCCC
DNA 2: TGGTGGCTACGACGGGATT
B3: GAUUAAA (DNA:RNA)
RNA: B1 RNA with C27U, U29A, C31A
DNA 1: CAATCTGAATTCCGGTCTCCC
DNA 2: TGGTGGCTACGACGGGATT
B4: CAAACAU (DNA:RNA)
RNA: B1 RNA with G25C, C27A, U28A, U29C, C31U
DNA 1: CAATCTGAATTCCGGTCTCCC
DNA 2: TGGTGGCTACGACGGGATT
B5: UAGGGUA (DNA:RNA)
RNA: B1 RNA with G25U, C27G, U28G, U29G, A30U, C31A
DNA 1: CAATCTGAATTCCGGTCTCCC
DNA 2: TGGTGGCTACGACGGGATT
B6: CGGCUCA (DNA:RNA)
RNA: B1 RNA with G25C, A26G, C27G, U28C, A30C, C31A
DNA 1: CAATCTGAATTCCGGTCTCCC
DNA 2: TGGTGGCTACGACGGGATT
B7: AUGGGUC (DNA:RNA)
RNA: B1 RNA with G25A, A26U, C27G, U28G, U29G, A30U
DNA 1: CAATCTGAATTCCGGTCTCCC
DNA 2: TGGTGGCTACGACGGGATT
B8: ACGAACG (DNA:RNA)
RNA: GGGAGACCGGAAUUCAGAUUGUCCACGAACGUUAAAUCCCGUCGUAGCCACCA
DNA 1: CAATCTGAATTCCGGTCTCCC
DNA 2: TGGTGGCTACGACGGGATT
B9: GAGUUAU (DNA:RNA)
RNA: B1 RNA with C27G, C31U
DNA 1: CAATCTGAATTCCGGTCTCCC
DNA 2: TGGTGGCTACGACGGGATT
B10: UGCUUGC (DNA:RNA)
RNA: B1 RNA with G25U, A26G, A30G
DNA 1: CAATCTGAATTCCGGTCTCCC
DNA 2: TGGTGGCTACGACGGGATT
B11: CUAGUUG (DNA:RNA)
RNA: B8 RNA with A25C, C26U, G27A, A28G, A29U, C30U
DNA 1: CAATCTGAATTCCGGTCTCCC
DNA 2: TGGTGGCTACGACGGGATT
B12: UGCUAGU (DNA:RNA)
RNA: B1 RNA with G25U, A26G, U29A, A30G, C31U
DNA 1: CAATCTGAATTCCGGTCTCCC
DNA 2: TGGTGGCTACGACGGGATT
B13: UUGCUGC (DNA:RNA)
RNA: B1 RNA with G25U, A26U, C27G, U28C, A30G
DNA 1: CAATCTGAATTCCGGTCTCCC
DNA 2: TGGTGGCTACGACGGGATT
B14: UUGAUGC (DNA:RNA)
RNA: B8 RNA with A25U, C26U, A29U, C30G, G31C
DNA 1: CAATCTGAATTCCGGTCTCCC
DNA 2: TGGTGGCTACGACGGGATT
B15: CUGCUAG (DNA:RNA)
RNA: B8 RNA with A25C, C26U, A28C, A29U, C30A
DNA 1: CAATCTGAATTCCGGTCTCCC
DNA 2: TGGTGGCTACGACGGGATT
B16: UGCUUGA (DNA:RNA)
RNA: B1 RNA with G25U, A26G, A30G, C31A
DNA 1: CAATCTGAATTCCGGTCTCCC
DNA 2: TGGTGGCTACGACGGGATT
B17: UGAUUGC (DNA:RNA)
RNA: B1 RNA with G25U, A26G, C27A, A30G
DNA 1: CAATCTGAATTCCGGTCTCCC
DNA 2: TGGTGGCTACGACGGGATT
B18: UGCUUAA (DNA:RNA)
RNA: B1 RNA with G25U, A26G, C31A
DNA 1: CAATCTGAATTCCGGTCTCCC
DNA 2: TGGTGGCTACGACGGGATT
B19: UAACAUU (DNA:RNA)
RNA: B8 RNA with A25U, C26A, G27A, A28C, C30U, G31U
DNA 1: CAATCTGAATTCCGGTCTCCC
DNA 2: TGGTGGCTACGACGGGATT
B20: UACAGUC (DNA:RNA)
RNA: B1 RNA with G25U, U28A, U29G, A30U
DNA 1: CAATCTGAATTCCGGTCTCCC
DNA 2: TGGTGGCTACGACGGGATT
B21: AGCAGAA (DNA:RNA)
RNA: B8 RNA with C26G, G27C, A29G, C30A, G31A
DNA 1: CAATCTGAATTCCGGTCTCCC
DNA 2: TGGTGGCTACGACGGGATT
B22: GCAUAAU (DNA:RNA)
RNA: B1 RNA with A26C, C27A, U29A, C31U
DNA 1: CAATCTGAATTCCGGTCTCCC
DNA 2: TGGTGGCTACGACGGGATT
B23: GCAUGAC (DNA:RNA)
RNA: B1 RNA with A26C, C27A, U29G
DNA 1: CAATCTGAATTCCGGTCTCCC
DNA 2: TGGTGGCTACGACGGGATT
B24: GCAUUCA (DNA:RNA)
RNA: B1 RNA with A26C, C27A, A30C, C31A
DNA 1: CAATCTGAATTCCGGTCTCCC
DNA 2: TGGTGGCTACGACGGGATT
B25: GGCAUAA (DNA:RNA)
RNA: B1 RNA with A26G, U28A, C31A
DNA 1: CAATCTGAATTCCGGTCTCCC
DNA 2: TGGTGGCTACGACGGGATT
B26: GCAUGGA (DNA:RNA)
RNA: B1 RNA with A26C, C27A, U29G, A30G, C31A
DNA 1: CAATCTGAATTCCGGTCTCCC
DNA 2: TGGTGGCTACGACGGGATT
B27: GGCAUGA (DNA:RNA)
RNA: B1 RNA with A26G, U28A, A30G, C31A
DNA 1: CAATCTGAATTCCGGTCTCCC
DNA 2: TGGTGGCTACGACGGGATT
B28: GUAUGAC (DNA:RNA)
RNA: B1 RNA with A26U, C27A, U29G
DNA 1: CAATCTGAATTCCGGTCTCCC
DNA 2: TGGTGGCTACGACGGGATT
B29: GUCAUGA (DNA:RNA)
RNA: B1 RNA with A26U, U28A, A30G, C31A
DNA 1: CAATCTGAATTCCGGTCTCCC
DNA 2: TGGTGGCTACGACGGGATT
B30: GGAUGAC (DNA:RNA)
RNA: B1 RNA with A26G, C27A, U29G
DNA 1: CAATCTGAATTCCGGTCTCCC
DNA 2: TGGTGGCTACGACGGGATT
B31: GCAUUUU (DNA:RNA)
RNA: B1 RNA with A26C, C27A, A30U, C31U
DNA 1: CAATCTGAATTCCGGTCTCCC
DNA 2: TGGTGGCTACGACGGGATT
B32: GCAUGAU (DNA:RNA)
RNA: B1 RNA with A26C, C27A, U29G, C31U
DNA 1: CAATCTGAATTCCGGTCTCCC
DNA 2: TGGTGGCTACGACGGGATT
B33: GGAUGGA (DNA:RNA)
RNA: B1 RNA with A26G, C27A, U29G, A30G, C31A
DNA 1: CAATCTGAATTCCGGTCTCCC
DNA 2: TGGTGGCTACGACGGGATT

Residue numbers refer to the chain shown, from its start. Over roughly 16,000 sequences, “ka relative to ugcaugu” has its median near 0.0091; the highest 2% begin near 0.032. The entries come from a sample that favours the highest values as a whole.

For the assay, the target named is T1, RBFOX1 RRM. The assay can be described thus: EMSA; HiTS-Eq, 1 nM pool, 10 min; buffer printed only for the single-RNA assays: 10 mM Tris pH 7.5, 150 mM NaCl, 3.4 mM EDTA, 0.001% NP-40, 30 C. To be noted: tags: His6 N-terminal (pET28a); label: 5' 32P. Summed up:
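A pool of RNA with 7 randomized nucleotides, 5′-radiolabelled and with DNA-annealed flanks, was equilibrated at 1 nM for 10 min in 50 µL with purified RbFox RRM, wild type or mutant, across increasing protein concentrations. Free RNA was separated by 8% native PAGE, excised, reverse-transcribed, barcoded by PCR and sequenced. Relative association constants were obtained from read-count changes of each RNA species versus the control reaction and normalised to the cognate motif.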
(Mobility shift assays separate free from complexed probe on a gel.)
Turning to B1, the binding signal is 0.00749 KA relative to UGCAUGU. As for B2, the binding signal is 0.00884 KA relative to UGCAUGU.

For the molecule B3, the binding signal is 0.00427 KA relative to UGCAUGU. For B4 the value was 0.000358 KA relative to UGCAUGU; for B5, 0.0162 KA relative to UGCAUGU; for B6, 0.00697 KA relative to UGCAUGU. For B7 the value was 0.0197 KA relative to UGCAUGU; for B8, 0.0126 KA relative to UGCAUGU. For B9, the binding signal was 0.00747 KA relative to UGCAUGU. Turning to B10, the binding signal was 0.088 KA relative to UGCAUGU. The same measure for B11: 0.0137 KA relative to UGCAUGU; for B12: 0.0309 KA relative to UGCAUGU. For B13 the value was 0.0167 KA relative to UGCAUGU. In the case of B14, the binding signal was 0.0187 KA relative to UGCAUGU.

For the molecule B15, the binding signal was 0.0317 KA relative to UGCAUGU. Regarding B16, the binding signal was 0.0378 KA relative to UGCAUGU. Consider B17, for which the binding signal is 0.0265 KA relative to UGCAUGU. Take B18: the binding signal was 0.0138 KA relative to UGCAUGU. In the case of B19, the binding signal is 0.00574 KA relative to UGCAUGU. For the molecule B20, the binding signal is 0.00675 KA relative to UGCAUGU. The same measure for B21: 0.00732 KA relative to UGCAUGU. The same measure for B22: 0.00163 KA relative to UGCAUGU.

As for B23, the binding signal was 0.599 KA relative to UGCAUGU. Regarding B24, the binding signal is 0.00789 KA relative to UGCAUGU. Regarding B25, the binding signal is 0.00272 KA relative to UGCAUGU. For the molecule B26, the binding signal is 0.0333 KA relative to UGCAUGU. Turning to B27, the binding signal was 0.156 KA relative to UGCAUGU. B28: the binding signal is 0.0127 KA relative to UGCAUGU. For the molecule B29, the binding signal is 0.0126 KA relative to UGCAUGU. Regarding B30, the binding signal was 0.015 KA relative to UGCAUGU. Regarding B31, the binding signal is 0.0088 KA relative to UGCAUGU. For B32 the value was 0.626 KA relative to UGCAUGU. As for B33, the binding signal is 0.0107 KA relative to UGCAUGU.
